Results reported in PubChem BioAssay (NCATS).
Inconclusive results are not listed. Active and inactive are the calls of the source. Unless noted, calls come from the whole dose curve; as a rule, active = well fitted curve in the direction sought with a large enough effect; inconclusive = small, poorly fitted or top-dose-only effect, or another doubt; inactive = no such curve, though single readings can be large; an effect the other way counts as inactive or inconclusive.

Assays:
[1] = target: Lysosomal acid glucosylceramidase (Homo sapiens) (UniProt P04062); experiment: Glucocerebrosidase-p2 (AID 348; in the data active = potency below about 10 µM; note: potency is the fitted concentration of half-maximal effect); conditions: purified GBA, blue fluorogenic substrate, 40 min
Method in brief: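 Compounds titrated from 0.6 nM upwards against 0.2 nM enzyme in pH 5.9 citric acid/KH2PO4, taurocholate, tween-20; blue fluorogenic substrate 80 uM, 40 min room temperature, stopped and read Ex 365/Em 440 for AC50.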

[2] = NFAT Signaling Pathway (AID 444; active = well fitted curve in either direction with a large enough effect, not every such curve was filed as active;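 note: carbachol stimulus at about its EC50 of 1 µM final; % is set by controls: 0 for no effect and ±100 for the full control effect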); conditions: Jurkat NFAT-bla M1, carbachol, beta-lactamase ratio, 5 h; at 7.69 µM (top of the series) unless noted
Method in brief: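 Read-out: CCF4 FRET ratio (460 nm/530 nm) after 1 h RT dye loading, used for %activity and AC50 from titration series. Cells: Jurkat NFAT-β-lactamase/M1 line, treated with compound plus 1 uM carbachol for 5 h, 37 °C.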

[3] = target: Glucocorticoid receptor (Homo sapiens) (UniProt P04150); experiment: GR-GFP Redistribution (AID 450;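 active = compounds whose dose series gives a full or clear partial fitted curve of increased nuclear translocation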; note: potency is the fitted concentration of half-maximal effect); conditions: U2OS GR-GFP nuclear translocation, laser cytometry, 2 h
[4] = target: Glucocorticoid receptor (Homo sapiens) (UniProt P04150); experiment: GR-EFC Redistribution (AID 451; calls by dose curve; note: potency is the fitted concentration of half-maximal effect); conditions: CHO-K1 GR-EFC translocation, beta-gal luminescence, 2 h
Method in brief: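 Translocation of GR-ED fusion to nuclear EA restores b-gal, read by luminescence after 1 h room-temperature detection. Engineered CHO-K1 biosensor cells, 1,000/well, exposed 2 h at 37 C to titrations up to 46 uM final.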

[5] = target: Mitogen-activated protein kinase 10 (Mus musculus) (UniProt Q61831); experiment: JNK3 AlphaScreen Assay (AID 530; active = well fitted curve in either direction with a large enough effect, not every such curve was filed as active;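 note: kinase came from lysate of stimulated human HepG2 cells; signal reports phosphorylation of biotinylated GST-cJun 1-79 at Ser73 with 10 µM ATP; % is set by controls: 0 for no effect and ±100 for the full control effect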); conditions: JNK3 lysate, c-Jun phosphorylation; series mostly up to 57.1 µM
Method in brief: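 Room-temperature AlphaScreen kinase assay; pre-activated HepG2 lysate as JNK3 source, biotin-GST-cJun(1-79) substrate, 10 uM ATP, compound 15 min preincubation.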

[6] = target: 3',5'-cyclic-AMP phosphodiesterase 4B (Homo sapiens) (UniProt Q07343); experiment: qHTS Assay for Inhibitors of PDE-IV (AID 607; active = well fitted activation curve with a large enough effect in the main read-out, with a control signal flat, not every such curve was filed as active; note: % of control where 0% means no effect); conditions: HEK293 ACTOne CNG channel cells, membrane potential fluorescence; series mostly up to 22.9 µM
Method in brief: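 Live HEK293 cells with a modified cyclic nucleotide-gated (CNG) channel report intracellular cAMP via membrane-potential dye fluorescence (ex 535/em 590 nm). Endogenous PDE-IV was targeted. Compounds were tested at up to 22.9 uM final; RO 20-1724 100 uM served as control.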

[7] = qHTS Assay for Lipid Storage Modulators (AID 1519; calls by dose curve); conditions: Drosophila S3 cells, BODIPY lipid droplet/cell ratio, laser cytometry, cells loaded with oleic acid; for activity change, negative = inhibition: at 57.5 µM (top of the series)
Method in brief: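 Cells seeded at 5,000 per well were treated with compounds over a concentration series and loaded with oleic acid (400 uM, as added). Lipid droplet fluorescence (488 nm excitation, 500-530 nm channel) was read by laser-scanning cytometry and normalized to 20 uM Triacsin C.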

[8] = target: Dual specificity protein kinase CLK4 (Homo sapiens) (UniProt Q9HAZ1); experiment: qHTS Assay for Inhibitors of CDC-like Kinase 4 (Kinase-Glo Assay) (AID 1770); conditions: recombinant Clk4, Kinase-Glo ATP depletion luminescence; series mostly up to 66.7 µM; note: nearly all actives have a fitted effect of over 65% in size; note: potency is the fitted concentration of half-maximal effect
Method in brief: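 Recombinant human Clk4 (25 nM) phosphorylated RS repeat peptide (100 uM) with 1 uM ATP in Tris pH 7.5/MgCl2/EGTA/DTT/Triton buffer for 4.5 h at room temperature. Residual ATP was quantified by Kinase-Glo luciferase luminescence.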

[9] = target: Dual specificity protein kinase CLK4 (Homo sapiens) (UniProt Q9HAZ1); experiment: qHTS Assay for Inhibitors of CDC-like Kinase 4 (ADP-Glo Assay) (AID 1771); conditions: recombinant CLK4, ADP-Glo luminescence; series mostly up to 80 µM; note: nearly all actives have a fitted effect of over 70% in size; note: potency is the fitted concentration of half-maximal effect
Method in brief: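 Kinase reaction: Clk4 at 25 nM, RS repeat peptide substrate at 100 uM, ATP at 1 uM, 1 hr, room temperature. Product ADP detected as luciferase signal via ADP-Glo.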

[10] = target: Dual specificity protein kinase CLK4 (Homo sapiens) (UniProt Q9HAZ1); experiment: qHTS Assay for Inhibitors of CDC-like Kinase 4 (ADP-FP Assay) (AID 1795); conditions: Transcreener ADP fluorescence polarization; series mostly up to 50 µM; note: nearly all actives have a fitted effect of over 60% in size; note: potency is the fitted concentration of half-maximal effect
Method in brief: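 Recombinant human Clk4 (6.25 nM) phosphorylated RS repeat peptide (100 uM) with 1 uM ATP in Tris pH 7.5/MgCl2/EGTA/DTT/Triton buffer for one hour. ADP was quantified by Transcreener competitive fluorescence polarization against an ADP calibration curve.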

[11] = target: Ubiquitin carboxyl-terminal hydrolase 1 (Homo sapiens) (UniProt O94782); experiment: Inhibitors of USP1/UAF1: Pilot qHTS (AID 504865); conditions: purified USP1/UAF1, Ub-rhodamine cleavage fluorescence; series mostly up to 54.9 µM; note: nearly all actives have a fitted effect of over 35% in size; note: potency is the fitted concentration of half-maximal effect
Method in brief: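 USP1/UAF1 complex (1nM) preincubated with compound 15 min at room temperature, then Ub-Rho substrate (150nM final) added. Fluorescence read kinetically at 480/540 nm, 6 reads every 60 seconds. Buffer: 50mM HEPES pH 7.8, 0.5mM EDTA, 0.1 mg/ml BSA, 1mM TCEP, 0.01% Tween-20.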

[12] = AP1 Signaling Pathway (AID 357; active = well fitted curve in either direction with a large enough effect, not every such curve was filed as active;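 note: ME-180 reporter cells stimulated with EGF at its EC50 level; % is set by controls: 0 for no effect and ±100 for the full control effect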); conditions: ME-180 AP-1-bla reporter, EGF-induced, beta-lactamase ratio, 5 h; at 7.69 µM (top of the series) unless noted
Method in brief: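 AP-1-bla ME-180 cells, Opti-MEM + 0.5% dialyzed FBS, plated overnight 37 °C. Cpd titration + EC50 EGF, 5 h 37 °C. CCF4 2.5 h RT; ex 405, em 460/530 ratio → %activity, AC50.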

[13] = target: Cytochrome P450 1A2 (Homo sapiens) (UniProt P05177); experiment: p450-cyp1a2 (AID 410; calls by dose curve; note: potency is the fitted concentration of half-maximal effect;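 for activity change, negative = inhibition: -100% = full effect of reference inhibitor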); conditions: recombinant CYP1A2, luciferin-ME demethylation, luminescence; series mostly up to 57 µM
Method in brief: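 Inhibition was calculated relative to 57 uM furafylline (full inhibition). The reaction used human CYP1A2 at 20nM with Luciferin-ME at its Km, 100uM, driven by an NADPH-regenerating system for 60 min at room temperature.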

[14] = Stat Signaling Pathway (AID 446; active = well fitted curve in either direction with a large enough effect, not every such curve was filed as active;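 note: ME-180 cervical cancer cells given 40 pM IL-6 alongside compound; SIE-controlled beta-lactamase reporter measured as 460/530 nm FRET emission ratio; % is set by controls: 0 for no effect and ±100 for the full control effect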); conditions: ME-180 (cervical carcinoma) SIE beta-lactamase reporter, IL-6 stimulated, 5 h; at 7.69 µM (top of the series) unless noted
Method in brief: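 IL-6/STAT signaling read in ME-180 cells via an SIE beta-lactamase reporter. Stimulus was 40 pM IL-6 (its AC50) for 5 hrs, so both activation and inhibition register.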

[15] = target: Cytochrome P450 3A4 (Homo sapiens) (UniProt P08684); experiment: qHTS Assay for Activators of Cytochrome P450 3A4 (AID 885); conditions: recombinant CYP3A4, Luciferin-PPXE luminescence, 60 min; series mostly up to 57.1 µM; note: nearly all actives have a fitted effect of over 65% in size
Method in brief: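 Quantitative HTS format: compounds preincubated with 20nM human CYP3A4 and Luciferin-PPXE substrate at KM, reaction started by NADPH regeneration, stopped after 60 min, luciferase luminescence read 20 min later.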

[16] = target: Cytochrome P450 3A4 (Homo sapiens) (UniProt P08684); experiment: qHTS Assay for Inhibitors and Substrates of Cytochrome P450 3A4 (AID 884); conditions: recombinant CYP3A4, Luciferin-PPXE luminescence; series mostly up to 57.1 µM; note: potency is the fitted concentration of half-maximal effect; nearly all actives have a fitted effect of over 50% in size
Method in brief: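 20 nM human CYP3A4 with 25 uM Luciferin-PPXE (at KM) in 200 mM KPO4, preincubated 10 min with compound; NADPH regeneration started a 60 min RT reaction. Luciferin detected by luminescence, normalized to 57 uM ketoconazole as full inhibition.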

[17] = measured here: cell count channel max response
[18] = measured here: lipid channel max response

Glucocorticoid receptor (Homo sapiens), sequence (P04150 whole entry, looked up, the tested form may be a part): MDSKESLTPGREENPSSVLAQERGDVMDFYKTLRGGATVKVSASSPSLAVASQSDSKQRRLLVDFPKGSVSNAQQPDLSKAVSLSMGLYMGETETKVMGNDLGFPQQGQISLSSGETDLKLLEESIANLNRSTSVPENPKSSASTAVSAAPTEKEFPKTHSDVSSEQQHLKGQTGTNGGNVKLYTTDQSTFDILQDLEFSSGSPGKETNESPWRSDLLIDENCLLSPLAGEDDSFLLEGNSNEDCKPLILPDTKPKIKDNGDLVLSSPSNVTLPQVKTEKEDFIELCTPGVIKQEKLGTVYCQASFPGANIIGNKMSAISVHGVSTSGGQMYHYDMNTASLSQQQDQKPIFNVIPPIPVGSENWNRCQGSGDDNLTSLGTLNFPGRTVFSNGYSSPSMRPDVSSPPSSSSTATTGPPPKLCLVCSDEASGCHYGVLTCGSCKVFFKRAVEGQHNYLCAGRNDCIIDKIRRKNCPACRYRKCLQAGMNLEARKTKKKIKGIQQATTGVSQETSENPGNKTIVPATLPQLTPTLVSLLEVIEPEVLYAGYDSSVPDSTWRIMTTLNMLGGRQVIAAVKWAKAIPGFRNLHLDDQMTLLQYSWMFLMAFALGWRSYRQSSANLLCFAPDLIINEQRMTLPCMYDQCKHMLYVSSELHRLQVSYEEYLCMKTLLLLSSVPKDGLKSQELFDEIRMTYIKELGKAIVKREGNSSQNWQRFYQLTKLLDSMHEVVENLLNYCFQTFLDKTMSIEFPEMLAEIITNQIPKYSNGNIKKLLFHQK
Dual specificity protein kinase CLK4 (Homo sapiens), sequence (Q9HAZ1 whole entry, looked up): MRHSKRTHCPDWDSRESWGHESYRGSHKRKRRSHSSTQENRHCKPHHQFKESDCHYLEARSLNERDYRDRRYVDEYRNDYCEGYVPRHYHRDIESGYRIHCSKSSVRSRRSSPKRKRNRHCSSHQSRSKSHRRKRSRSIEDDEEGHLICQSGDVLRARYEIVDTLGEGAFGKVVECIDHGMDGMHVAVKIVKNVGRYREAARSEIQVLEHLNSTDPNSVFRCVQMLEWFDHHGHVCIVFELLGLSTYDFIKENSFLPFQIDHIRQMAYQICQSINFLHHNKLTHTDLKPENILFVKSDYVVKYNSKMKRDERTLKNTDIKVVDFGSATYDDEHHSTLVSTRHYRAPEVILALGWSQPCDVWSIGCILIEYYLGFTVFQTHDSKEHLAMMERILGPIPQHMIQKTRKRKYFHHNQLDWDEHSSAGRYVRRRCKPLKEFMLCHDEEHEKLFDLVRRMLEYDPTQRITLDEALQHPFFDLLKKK
Ubiquitin carboxyl-terminal hydrolase 1 (Homo sapiens), sequence (O94782 whole entry, looked up): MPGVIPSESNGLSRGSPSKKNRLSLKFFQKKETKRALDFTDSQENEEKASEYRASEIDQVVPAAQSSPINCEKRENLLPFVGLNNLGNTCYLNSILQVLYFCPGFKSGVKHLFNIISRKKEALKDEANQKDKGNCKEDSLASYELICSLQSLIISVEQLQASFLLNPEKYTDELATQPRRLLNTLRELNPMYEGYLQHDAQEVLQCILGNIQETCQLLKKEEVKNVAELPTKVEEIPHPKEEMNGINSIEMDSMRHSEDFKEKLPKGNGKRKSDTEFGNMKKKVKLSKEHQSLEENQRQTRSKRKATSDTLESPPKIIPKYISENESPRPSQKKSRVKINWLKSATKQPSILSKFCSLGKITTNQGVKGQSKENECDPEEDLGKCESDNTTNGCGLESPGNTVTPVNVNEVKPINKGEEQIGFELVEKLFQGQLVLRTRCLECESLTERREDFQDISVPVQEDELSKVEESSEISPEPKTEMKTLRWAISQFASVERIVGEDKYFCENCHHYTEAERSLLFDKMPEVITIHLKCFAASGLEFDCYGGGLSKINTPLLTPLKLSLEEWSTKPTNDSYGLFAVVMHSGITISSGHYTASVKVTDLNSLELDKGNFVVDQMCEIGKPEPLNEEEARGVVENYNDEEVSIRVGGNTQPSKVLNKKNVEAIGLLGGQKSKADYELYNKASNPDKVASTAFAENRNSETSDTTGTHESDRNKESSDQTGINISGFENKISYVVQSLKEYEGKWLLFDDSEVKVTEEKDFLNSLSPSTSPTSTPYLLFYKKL
Lysosomal acid glucosylceramidase (Homo sapiens), sequence (P04062 whole entry, looked up): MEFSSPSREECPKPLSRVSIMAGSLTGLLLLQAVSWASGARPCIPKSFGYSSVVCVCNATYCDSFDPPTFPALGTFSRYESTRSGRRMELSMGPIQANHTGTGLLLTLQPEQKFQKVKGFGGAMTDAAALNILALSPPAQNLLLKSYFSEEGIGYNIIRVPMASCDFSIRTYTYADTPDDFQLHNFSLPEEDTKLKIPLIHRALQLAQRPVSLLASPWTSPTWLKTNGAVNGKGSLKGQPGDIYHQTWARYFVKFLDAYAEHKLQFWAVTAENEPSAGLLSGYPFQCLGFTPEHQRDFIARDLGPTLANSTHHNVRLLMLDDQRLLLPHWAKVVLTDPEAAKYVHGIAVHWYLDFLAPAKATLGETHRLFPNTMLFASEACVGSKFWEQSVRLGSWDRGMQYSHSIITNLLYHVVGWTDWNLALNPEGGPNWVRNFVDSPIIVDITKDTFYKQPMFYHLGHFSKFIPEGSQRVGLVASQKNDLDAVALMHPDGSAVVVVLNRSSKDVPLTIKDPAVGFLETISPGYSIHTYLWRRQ
Cytochrome P450 1A2 (Homo sapiens), sequence (P05177 whole entry, looked up): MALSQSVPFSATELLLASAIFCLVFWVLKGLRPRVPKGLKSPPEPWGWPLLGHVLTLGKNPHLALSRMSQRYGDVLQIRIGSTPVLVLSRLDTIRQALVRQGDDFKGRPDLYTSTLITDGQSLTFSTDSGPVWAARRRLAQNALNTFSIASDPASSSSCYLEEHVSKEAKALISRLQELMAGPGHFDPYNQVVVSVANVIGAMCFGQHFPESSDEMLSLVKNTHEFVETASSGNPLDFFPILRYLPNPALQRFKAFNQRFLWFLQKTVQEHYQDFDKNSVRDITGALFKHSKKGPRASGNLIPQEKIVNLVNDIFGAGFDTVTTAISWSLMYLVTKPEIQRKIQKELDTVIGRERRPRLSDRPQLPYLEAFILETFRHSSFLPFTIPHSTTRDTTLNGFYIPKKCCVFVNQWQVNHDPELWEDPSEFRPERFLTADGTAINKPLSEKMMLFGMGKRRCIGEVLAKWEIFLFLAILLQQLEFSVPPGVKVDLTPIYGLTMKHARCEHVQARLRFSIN
Cytochrome P450 3A4 (Homo sapiens), sequence (P08684 whole entry, looked up): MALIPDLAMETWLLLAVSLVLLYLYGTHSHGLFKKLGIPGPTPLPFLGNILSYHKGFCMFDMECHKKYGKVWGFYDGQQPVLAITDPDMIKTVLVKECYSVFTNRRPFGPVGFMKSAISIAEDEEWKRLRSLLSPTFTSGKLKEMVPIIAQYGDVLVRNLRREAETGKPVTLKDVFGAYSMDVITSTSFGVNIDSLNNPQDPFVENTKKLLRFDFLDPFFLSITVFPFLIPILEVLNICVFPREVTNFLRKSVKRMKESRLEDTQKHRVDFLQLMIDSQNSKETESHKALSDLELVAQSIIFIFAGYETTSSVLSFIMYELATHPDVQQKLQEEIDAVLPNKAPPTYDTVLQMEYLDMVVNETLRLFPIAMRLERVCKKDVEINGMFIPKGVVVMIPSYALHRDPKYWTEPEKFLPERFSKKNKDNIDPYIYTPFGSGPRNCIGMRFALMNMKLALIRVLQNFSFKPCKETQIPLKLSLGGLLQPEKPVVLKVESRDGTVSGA
3',5'-cyclic-AMP phosphodiesterase 4B (Homo sapiens), sequence (Q07343 whole entry, looked up): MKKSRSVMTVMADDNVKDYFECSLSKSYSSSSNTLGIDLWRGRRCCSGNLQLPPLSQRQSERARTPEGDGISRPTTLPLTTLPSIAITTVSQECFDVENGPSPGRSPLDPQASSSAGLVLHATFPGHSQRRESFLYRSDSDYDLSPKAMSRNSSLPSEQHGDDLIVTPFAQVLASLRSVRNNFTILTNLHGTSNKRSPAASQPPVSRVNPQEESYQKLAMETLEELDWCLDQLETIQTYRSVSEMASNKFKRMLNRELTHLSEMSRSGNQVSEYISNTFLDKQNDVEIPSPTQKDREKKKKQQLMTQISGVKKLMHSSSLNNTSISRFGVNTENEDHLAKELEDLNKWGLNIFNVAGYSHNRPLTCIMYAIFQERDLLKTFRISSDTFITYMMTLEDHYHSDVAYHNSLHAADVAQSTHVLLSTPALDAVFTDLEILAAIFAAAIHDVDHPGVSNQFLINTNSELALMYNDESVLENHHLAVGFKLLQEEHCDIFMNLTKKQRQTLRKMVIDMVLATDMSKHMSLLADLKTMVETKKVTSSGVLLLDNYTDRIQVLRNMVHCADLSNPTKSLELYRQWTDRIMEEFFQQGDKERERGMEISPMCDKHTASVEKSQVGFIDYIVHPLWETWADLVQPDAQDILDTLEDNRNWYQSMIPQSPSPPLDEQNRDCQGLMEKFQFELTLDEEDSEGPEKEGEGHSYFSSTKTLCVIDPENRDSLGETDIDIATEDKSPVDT

| Compound | Potency [1] | activity change, negative = inhibition [2] | Potency [3] | Potency [4] | Potency [5] | Potency [6] | activity change, negative = inhibition [7] | max response [7, 17] [%] | max response [7, 18] [%] | Potency [8] | Potency [9] | Potency [10] | Potency [11] | activity change, negative = inhibition [12] | Potency [13] | activity, negative = inhibition [14] | Potency [15] | Potency [16] |
| --- | --- | --- | --- | --- | --- | --- | --- | --- | --- | --- | --- | --- | --- | --- | --- | --- | --- | --- |
| CN1CCN(c2ncc3nc(-c4ccccc4)c(=O)n(C4CC4)c3n2)CC1 | > 11.4 µM (inactive) | 30% (inactive) | > 9.22 µM (inactive) | > 46 µM (inactive) | inactive | inactive | 4.04% (inactive) | 24.3 | 27.3 | inactive | inactive | inactive | inactive |  |  |  |  |  |
| CN(C)Cc1ccccc1-c1cc(NCc2ccccc2)ncn1 |  |  | > 46 µM (inactive) | > 46 µM (inactive) | inactive |  | 4.72% (inactive) | 6.7 | 9.63 | inactive | inactive | inactive | inactive | -0.0154% (inactive) | inactive | 12.3% (inactive) |  |  |
| O=c1c(-c2ccc(F)cc2)nc2cnc(N3CCNCC3)nc2n1Cc1cccs1 | > 11.4 µM (inactive) | 200% [activator] (active) | > 9.22 µM (inactive) | > 46 µM (inactive) |  | inactive | 1.91% (inactive) | 8.56 | 9.26 | inactive | inactive | inactive | inactive |  | 10 µM (active) |  | inactive |  |
| COCCn1c(=O)c(-c2ccccc2)nc2cnc(N(C)C)nc21 | > 11.4 µM (inactive) | 10.9% (inactive) | > 9.22 µM (inactive) | > 46 µM (inactive) |  |  | 6.53% (inactive) | 12.4 | 13.8 | inactive | inactive | inactive | inactive | -2% (inactive) | 3.16 µM (active) |  | inactive |  |
| O=c1c(-c2ccc(F)cc2)nc2cnc(N3CCOCC3)nc2n1C1CC1 | > 11.4 µM (inactive) |  | > 9.22 µM (inactive) | > 46 µM (inactive) | inactive | inactive | 5.31% (inactive) | 17.4 | 19.7 | inactive | inactive | inactive | inactive | 16.2% (inactive) | inactive |  |  |  |
| COCCNc1ncnc2ccc(-c3ccc(N(C)C)cc3)cc12 | > 11.4 µM (inactive) | 4.01% (inactive) | > 46 µM (inactive) | > 46 µM (inactive) | inactive | inactive | -6.08% (inactive) | -1.3 | -8.9 | 8.91 µM (active) | 10 µM (active) | inactive | inactive |  | 0.251 µM (active) | -5.06% (inactive) | inactive | 7.94 µM (active) |
| COc1cccc(Cn2c(=O)c(C)nc3cnc(N(C)C)nc32)c1 | > 11.4 µM (inactive) | 1.59% (inactive) | > 9.22 µM (inactive) | > 46 µM (inactive) |  | inactive | -5.5% (inactive) | 19.8 | 12.4 | inactive | inactive | inactive | inactive | -23% (inactive) |  | -11.2% (inactive) |  |  |
| COc1ccccc1CNc1ncnc2ccc(-c3ccccc3OC)cc12 | > 11.4 µM (inactive) |  | > 46 µM (inactive) | > 46 µM (inactive) | inactive |  | -20% (inactive) | -10.4 | -24.8 | 4.47 µM (active) | 4.47 µM (active) | 1.58 µM (active) | inactive | -19.9% (inactive) | 1 µM (active) |  | inactive | 6.31 µM (active) |
| Cc1ccccc1-c1nc(N2CCOCC2)c2ccccc2n1 | > 11.4 µM (inactive) | -2.19% (inactive) | > 46 µM (inactive) | > 46 µM (inactive) | inactive |  | 6.43% (inactive) | 31.7 | 38.9 | 15.8 µM (active) | 15.8 µM (active) | 12.6 µM (active) | 28.2 µM (active) | 4.71% (inactive) | 2 µM (active) | 4.23% (inactive) | inactive |  |
| COc1ccccc1-c1nccc(Nc2ccc(F)cc2)n1 | > 11.4 µM (inactive) | 10.2% (inactive) | > 46 µM (inactive) | > 46 µM (inactive) | inactive |  | 4.58% (inactive) | 9.46 | 12.9 | inactive | inactive | inactive |  | 6.43% (inactive) |  | -4% (inactive) |  |  |
| COc1ccccc1-c1ccc2ncnc(NC3CC3)c2c1 | > 11.4 µM (inactive) | -1.81% (inactive) | > 46 µM (inactive) | > 46 µM (inactive) | inactive |  | -9.29% (inactive) | -20.8 | -29.7 | 11.2 µM (active) | 14.1 µM (active) | 12.6 µM (active) | inactive | -1.03% (inactive) |  | -18.1% (inactive) |  |  |
| Cc1ccccc1-c1cncnc1N1CCN(C)CC1 | > 11.4 µM (inactive) |  | > 46 µM (inactive) | > 46 µM (inactive) | inactive | inactive | 4.3% (inactive) | 4.53 | 8.66 | inactive | inactive | inactive | inactive | 7.79% (inactive) | 15.8 µM (active) | 11.4% (inactive) | inactive | 1.58 µM (active) |
